# Sm TGR inh – qHTS Assay for the Inhibitors of Schistosoma Mansoni Peroxiredoxins; purified TGR, DTNB reduction, TNB absorbance 405 nm; Potency, µM (top dose mostly 114 µM), for the others: at the top dose activity change, negative = inhibition, hits mostly inhibitors; 360,000 compounds, 3% hits; Schistosoma mansoni thioredoxin glutathione reductase (TGR), Q962Y6; AID 485364, 2010; further: potency means the concentration at half of the fitted maximal effect; on the % scale 0 is the no-effect control and ±100 the full control effect; nearly all actives have a fitted effect of over 60% in size
#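 Kinetic colorimetric format: TGR-catalysed, NADPH-driven DTNB reduction monitored via TNB absorbance. Enzyme dispensed at 20 nM; compound exposure 15 min at room temperature before reaction start.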
# FBPA Giardia inh – qHTS Assay for Inhibitors of Fructose-1,6-bisphosphate Aldolase from Giardia Lamblia; AID 2451, 2010; purified Giardia FBPA; Potency, µM (highest dose often 59.6 µM), inactives show at the top dose activity, negative = inhibition, most hits filed as inhibitors; 290,000 compounds, 0.71% hits; further: potency means the concentration at half of the fitted maximal effect; on the % scale 0 is the no-effect control and ±100 the full control effect; nearly all actives have a fitted effect of over 55% in size
#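 40 nM FBPA preincubated 10 min at RT with compound (up to 57.5 uM final), then substrate plus GAPDH/TPI/NAD/arsenate coupling and diaphorase/resazurin added. Fluorescence read after 20 min at RT, 525/598 nm.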
# Shiga toxin inh – A qHTS for Small Molecule Inhibitors of Shiga Toxin; Vero cells, Shiga toxin protein synthesis inhibition reporter; inhibition, % at 38.7 µM; 290,000 compounds, 9.2% hits; in the data active means inhibition mostly above about 28%, no sharp cut-off; inactive means mostly below about 43%; further: 0% is about no effect
# Cycloheximide cs – Cycloheximide Counterscreen for Small Molecule Inhibitors of Shiga Toxin. max response, %. 300,000 compounds, 12% hits. AID 2314, 2010. cell reporter, cycloheximide protein synthesis inhibition counterscreen; in the data active means max response mostly above about 13%, no sharp cut-off; inactive means mostly below about 14%; further: read at 38.3 µM for the half of the compounds with a filed dose; 0% is about no effect
# LmPK inhibitor – qHTS Assay for Inhibitors of Leishmania Mexicana Pyruvate Kinase (LmPK); 290,000 compounds, 0.37% hits; Potency, µM (top dose mostly 57.5 µM), without a hit: at the highest dose activity change, negative = inhibition, hits mostly inhibitors; purified LmPK, Kinase-Glo ATP luminescence, 1 h; Q27686; further: potency means the concentration at half of the fitted maximal effect; on the % scale 0 is the no-effect control and ±100 the full control effect
# Target sequence (Q27686 whole entry, looked up): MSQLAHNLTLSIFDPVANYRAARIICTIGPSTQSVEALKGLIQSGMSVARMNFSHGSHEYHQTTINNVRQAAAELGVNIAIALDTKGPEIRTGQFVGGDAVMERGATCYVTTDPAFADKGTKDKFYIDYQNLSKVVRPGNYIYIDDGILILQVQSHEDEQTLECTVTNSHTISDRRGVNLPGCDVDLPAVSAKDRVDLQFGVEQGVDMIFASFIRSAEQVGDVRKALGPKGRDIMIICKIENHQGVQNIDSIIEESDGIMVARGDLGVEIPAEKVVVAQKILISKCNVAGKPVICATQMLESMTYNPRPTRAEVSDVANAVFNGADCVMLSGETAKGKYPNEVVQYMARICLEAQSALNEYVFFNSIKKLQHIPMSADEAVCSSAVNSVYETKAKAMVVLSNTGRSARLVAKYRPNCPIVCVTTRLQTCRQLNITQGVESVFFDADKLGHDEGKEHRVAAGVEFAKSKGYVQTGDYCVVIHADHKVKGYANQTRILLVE
#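 0.1 nM LmPK, 0.5 mM PEP, 0.1 mM ADP; 50 mM imidazole pH 7.2, 7 mM MgCl2, 50 mM KCl; 1 h RT. Kinase-Glo luminescence readout, normalized to no-enzyme (full inhibition) and uninhibited wells.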
# Tb PYK inh – qHTS of Trypanosoma Brucei Inhibitors | pyruvate kinase (Trypanosoma brucei), Q57TT1 | TbPYK enzyme, Kinase-Glo Plus ATP luminescence, 45 min | Potency, µM (series often up to 76.8 µM), for the others: at the top dose activity, negative = inhibition, hits mostly inhibitors | 410,000 compounds, 0.12% hits | AID 624173, 2012; further: potency means the concentration at half of the fitted maximal effect; on the % scale 0 is the no-effect control and ±100 the full control effect; nearly all actives have a fitted effect of over 50% in size
#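 Assay buffer: 50 mM TEA pH 7.2, 100 mM KCl, 10 mM MgCl2, 0.05% BSA, 0.01% Tween-20. Pyruvate kinase from T. brucei plus substrate met compound, then ADP (130 uM final). Luminescence was read post 45 min RT.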
# Numbers without * were called inactive; u = inconclusive; x = no result given. Many of the other results were omitted from the sample, so hits are more common in it than they were. Unless noted, the call rests on the fitted dose curve; in most records, active means well fitted curve in the direction sought with a large enough effect; inconclusive means small, poorly fitted or top-dose-only effect, or another doubt; inactive means no such curve, though single readings can be large; an effect the other way counts as inactive or inconclusive.
SMILES,Sm TGR inh,FBPA Giardia inh,Shiga toxin inh,Cycloheximide cs,LmPK inhibitor,Tb PYK inh
COc1ccc(N(Cc2cc(=O)[nH]c3ccccc23)C(=O)c2ccco2)cc1,32µM*,-3%,38,1,-1%,5%
O=C(OCC(=O)c1c[nH]c2ccccc12)c1ccc(Br)o1,4%,-2%,111*,26*,0%,0%
CC(=O)N1CCCC(C(=O)c2ccc(Oc3ccccc3)cc2)C1 (configuration not stated),0%,-9%,57*,34*,-2%,-3%
CCOC(=O)c1sc(NC(=S)NC(=O)CC(C)C)cc1C,-4%,-12%,49*,43*,2%,-8%
COc1ccc(CC(=O)O/N=C(\N)c2ccccc2)cc1OC,5%,-1%,42*,38*,-5%,-5%
CCOC(=O)Cc1csc(NC(=O)/C=C/c2ccc(Cl)cc2)n1,5%,4%,59*,23*,1%,-1%
Cc1ccc(-c2nc3c4ccccc4ccn3c2CN2CCCCC2)cc1,0%,-11%,59*,32*,1%,-10%
CC(=O)Nc1ccc(NC(=S)NC(=O)C2CCCC2)cc1,0%,x,-13,14,-8%,-3%
CC(C)(C)NC(=S)NCCc1ccccc1,-10%,0%,75*,31*,-2%,-3%
CCCCCN=C(C)c1c(O)c2ccccc2oc1=O,-12%,-2%,65*,42*,2%,-8%
O=S(=O)(Nc1cccc(-c2cn3c(n2)SCC3)c1)c1cccs1,-11%,-3%,3,8,9%,2%
Nc1ccc(C(=O)Nc2nccs2)cc1,-1%,-11%,125*,33*,-20%,-4%
O=C(Nc1nc2ccc(F)cc2s1)Oc1ccccc1,0%,-8%,34,9,2%,1%
O=C(NCc1ccc(F)cc1)c1cc(C2CCCN(S(=O)(=O)c3ccccc3)C2)on1 (configuration not stated),x,x,x,x,x,7%
O=C(N/N=C/c1ccccn1)c1ccc(Br)cc1,0%,9%,122*,67*,-2%,-8%
Cc1ccc(NC(=S)c2ccc(N(C)C)cc2)cc1,-11%,0%,78*,53*,-5%,5%
COc1ccc(-c2cc(=O)c3c(C)cc(O)cc3o2)cc1,x,x,x,x,x,-8%
COc1ccc(C2C=C(c3ccc(Cl)cc3)Nc3nc(NC(C)=O)nn32)cc1 (configuration not stated),u,-15%,-1,-5,1%,x
O=C(CNC(=O)c1ccccc1Cl)OCC(=O)N1CCc2ccccc21,5%,-3%,127*,41*,-2%,4%
COc1cccc(NC(=O)Cn2c(=O)n(Cc3ccccc3)c(=O)c3c2c2cc(C)ccc2n3C)c1,1%,x,x,x,x,-11%
CCc1ccc2occ(CC(=O)Nc3ccc(OC)c(Cl)c3)c2c1,-5%,x,37*,13,x,-8%
Cc1ccccc1-c1nc(CS(=O)CC(=O)NC2CCCC2)c(C)o1 (configuration not stated),0%,x,-5,-2,8%,-13%
Cc1cccc2cc(C#N)c(NCc3ccccc3)nc12,0%,18µM*,21,-2,4%,7%
CCCCC(=O)N/N=C/c1ccc(Sc2cccc3cccnc23)o1,51%,u,31,39*,0%,-13%
Cc1ccc(S(=O)(=O)c2c(N)n(Cc3ccco3)c3nc4ccccc4nc23)cc1,u,-6%,-11,-5,0%,-2%
SMILES,Sm TGR inh,FBPA Giardia inh,Shiga toxin inh,Cycloheximide cs,LmPK inhibitor,Tb PYK inh
O=C(NC(=S)Nc1ccccc1O)c1cccnc1,17%,u,x,-4,4%,-11%
COc1ccc(C(=O)O/N=C(\N)Cc2cccs2)cc1OC,-1%,x,-19,-5,-1%,1%
N#CCc1nc(-c2cc3ccccc3oc2=O)cs1,-2%,1%,51*,41*,-4%,-1%
CCCCN(C)CCCNC(=O)c1cccc(N2CCCC2=O)c1,-22%,-3%,-11,3,2%,2%
CCCCc1c(C)nn(-c2nnc3c4ccccc4n(C)c3n2)c1C,u,9%,49*,21*,1%,0%
CCC(C(=O)NCc1ccco1)N(C(=O)CNS(=O)(=O)c1ccc(F)cc1)c1ccccc1F (configuration not stated),45µM*,2%,9,0,5%,-2%
Cn1c(SCC(=O)Nc2ccc(F)cc2)nnc1C1CC1,2%,-3%,-13,15,-6%,0%
O=S(=O)(c1ccc(-c2nnco2)cc1)N1CCCCC1,4%,-3%,-5,-3,7%,-6%
CCOCCCNC(=O)/C=C1\Sc2ccccc2N(Cc2ccccc2F)C1=O,-14%,1%,131*,32*,8%,-7%
CC(CNC(=O)c1cnn(-c2ccc(F)cc2)c1-n1cccc1)c1ccccc1 (configuration not stated),-11%,x,x,x,x,5%
COc1ccc(-c2nc3cnc(OC)nc3n(CCc3ccccc3)c2=O)cc1,x,2%,x,x,x,x
FC(F)Oc1ccc(NC(=S)NCc2ccccc2)cc1,-31%,2%,37*,11*,-2%,-4%
O=C1NCCCC2c3cc(O)c4ccccc4c3OC12N1CCCCC1 (configuration not stated),2µM*,0.56µM*,20,12,u,x
Cc1ccc(C2(C)NC(=O)N(CC(=O)Nc3ccc(-c4nc5ccc(C)cc5s4)cc3)C2=O)cc1 (configuration not stated),-9%,-2%,85*,54*,3%,1%
CCN(CC)c1ccc(/C=C(/C#N)c2nc3ccccc3[nH]2)c(OC(C)C)c1,8%,-13%,119*,48*,-3%,-4%
CCOc1ccc(CCNC(=O)c2cc3sc(CC)cc3n2C)cc1OCC,9%,x,x,x,x,2%
O=C1CC(/C=C/c2ccncc2)=Nc2ccccc2N1,u,5%,33,30*,-4%,-13%
O=C(Cc1ccc(Cl)cc1)NNC(=O)C(=O)NC1CCCCC1,x,x,x,x,x,0%
COc1ccc(CC(=O)Nc2ccc(C(=O)Nc3nccs3)cc2)cc1OC,-6%,2%,30,9,3%,6%
CN(C)CCNc1oc(/C=C/c2ccccc2)nc1C#N,-6%,2%,22,23*,0%,1%
Cc1ccc2nc(-c3ccco3)c(Nc3ccc4c(c3)OCCO4)n2c1,4%,x,x,x,x,-7%
Cc1cccc2sc(NC(=O)CNS(=O)(=O)c3ccc(Br)s3)nc12,21%,-6%,-12,-2,1%,-13%
